PubChem BioAssay (Tox21)
Inconclusive results are not listed. Calls of active or inactive are those of the source. Unless noted, calls follow the shape of the dose curve; as a rule, active = well fitted curve in the direction sought with a large enough effect in the repeat runs; inconclusive = weak or mixed curves; inactive = no such curve, though single readings can be large; an effect the other way counts as inactive or inconclusive.

Tests used:
[1] = qHTS assay for small molecules that induce genotoxicity in human embryonic kidney cells expressing luciferase-tagged ATAD5 - cell viability (AID 651634; calls by dose curve; also: nearly all actives have a fitted effect of over 25% in size)
Summary of the method: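 HEK293T cells carrying luciferase-tagged ATAD5, 2,000 cells/well, exposed to compound for 15.5 hr at 37C. Viability read as live-cell protease activity by CellTiter-Fluor fluorescence after 30 min at 37C.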

[2] = qHTS assay for small molecule disruptors of the mitochondrial membrane potential (AID 720635)
Summary of the method: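 HepG2 cells exposed to compound 1 hr at 37C, then Mito-MPS dye 30 min. Ratio read of aggregate (540/590 nm) versus monomer (490/535 nm) fluorescence.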

[3] = qHTS assay to test for compound auto fluorescence at 590 nm (red) in HepG2 cells (AID 720674)
Summary of the method: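 Fluorescence at 590 nm emission following 540 nm excitation was recorded from HepG2 wells one hour after compound transfer, with DMSO-only wells as vehicle and Rose Bengal sodium equivalency as the scale.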

[4] = qHTS assay to test for compound auto fluorescence at 535 nm (green) in HepG2 cells (AID 720675)
[5] = qHTS assay to test for compound auto fluorescence at 460 nm (blue) in HEK293 cells (AID 720678)
Summary of the method: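 HEK293 cells (2,000/well, medium with 10% dialyzed FBS) attached 4-5 hr, then exposed to compound overnight at 37C, 5% CO2. Blue fluorescence read at 405/460 nm, with triamterene as reference fluorophore.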

[6] = qHTS assay to test for compound auto fluorescence at 535 nm (green) in HEK293 cells (AID 720680)
[7] = qHTS assay to test for compound auto fluorescence at 460 nm (blue) in HEK293 cell free culture (AID 720681)
Summary of the method: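 Compounds were added to cell-free DMEM with 10% FBS and fluorescence read directly. The blue channel used 405 nm excitation and 460 nm emission, with triamterene as the reference fluorophore.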

[8] = qHTS assay to test for compound auto fluorescence at 535 nm (green) in HEK293 cell free culture (AID 720682)
Summary of the method: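 Using fluorescein as calibrant, autofluorescence was quantified at 485/535 nm in cell-free DMEM containing 10% FBS after pintool addition of compound or vehicle.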

[9] = qHTS assay to test for compound auto fluorescence at 590 nm (red) in HEK293 cell free culture (AID 720683)
Summary of the method: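 Cell-free wells of DMEM with 10% FBS received compound, and intrinsic fluorescence was read at excitation/emission 540/590 nm. Values expressed as equivalence to Rose Bengal sodium.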

[10] = qHTS assay to test for compound auto fluorescence at 590 nm (red) in HepG2 cell free culture (AID 720684)
Summary of the method: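 Compounds are added to culture medium (MEM, 10% FBS) lacking cells, then fluorescence is read at excitation 540 nm, emission 590 nm, with Rose Bengal sodium as the equivalency standard.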

[11] = qHTS assay to test for compound auto fluorescence at 460 nm (blue) in HepG2 cell free culture (AID 720685)
Summary of the method: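 Compound (23 nL) or DMSO pinned into cell-free MEM with 10% FBS; blue fluorescence read at 405/460 nm excitation/emission, expressed as auto-fluorescence equivalency to triamterene.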

[12] = qHTS assay to test for compound auto fluorescence at 535 nm (green) in HepG2 cell free culture (AID 720686)
[13] = qHTS assay to test for compound auto fluorescence at 460 nm (blue) in HepG2 cells (AID 720687)
Summary of the method: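 HepG2 cells in MEM with 10% FBS, attached overnight at 37 C, were exposed to compound or DMSO for 1 hr at 37 C, 5% CO2. Blue fluorescence was read at 405/460 nm, with triamterene as reference fluorophore.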

[14] = qHTS assay for small molecule agonists of the p53 signaling pathway - cell viability (AID 651633; calls by dose curve;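 also: p53RE-bla HCT reporter cells with a stable beta-lactamase p53 reporter; series mostly up to about 83 µM; nearly all actives have a fitted effect of over 30% in size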)
Summary of the method: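 p53RE-bla cells were treated with compound for 16 hours at 37 C. Cytotoxicity was then measured as CellTiter-Glo luminescence after 30 min at room temperature.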

[15] = qHTS assay for small molecule disruptors of the mitochondrial membrane potential - cell viability (AID 720634; calls by dose curve;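 also: human HepG2 liver cancer cells; series mostly up to about 83 µM; nearly all actives have a fitted effect of over 20% in size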)
Summary of the method: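 HepG2 cells, 2,000 per well, attached overnight, then treated 1 hr at 37 C, 5% CO2. Viability read as ATP by CellTiter-Glo luminescence after 30 min at room temperature. Read in the same wells as the m-MPI membrane-potential dye assay.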

[16] = target: Glucocorticoid receptor (Homo sapiens) (UniProt P04150); assay: qHTS assay to identify small molecule agonists of the glucocorticoid receptor (GR) signaling pathway (AID 720691; active = well fitted activation curve with a large enough effect in the signal ratio in the repeat runs, not every such curve was filed as active; the % refers to the signal ratio)
Chain of Glucocorticoid receptor (Homo sapiens) (P04150 whole entry, looked up): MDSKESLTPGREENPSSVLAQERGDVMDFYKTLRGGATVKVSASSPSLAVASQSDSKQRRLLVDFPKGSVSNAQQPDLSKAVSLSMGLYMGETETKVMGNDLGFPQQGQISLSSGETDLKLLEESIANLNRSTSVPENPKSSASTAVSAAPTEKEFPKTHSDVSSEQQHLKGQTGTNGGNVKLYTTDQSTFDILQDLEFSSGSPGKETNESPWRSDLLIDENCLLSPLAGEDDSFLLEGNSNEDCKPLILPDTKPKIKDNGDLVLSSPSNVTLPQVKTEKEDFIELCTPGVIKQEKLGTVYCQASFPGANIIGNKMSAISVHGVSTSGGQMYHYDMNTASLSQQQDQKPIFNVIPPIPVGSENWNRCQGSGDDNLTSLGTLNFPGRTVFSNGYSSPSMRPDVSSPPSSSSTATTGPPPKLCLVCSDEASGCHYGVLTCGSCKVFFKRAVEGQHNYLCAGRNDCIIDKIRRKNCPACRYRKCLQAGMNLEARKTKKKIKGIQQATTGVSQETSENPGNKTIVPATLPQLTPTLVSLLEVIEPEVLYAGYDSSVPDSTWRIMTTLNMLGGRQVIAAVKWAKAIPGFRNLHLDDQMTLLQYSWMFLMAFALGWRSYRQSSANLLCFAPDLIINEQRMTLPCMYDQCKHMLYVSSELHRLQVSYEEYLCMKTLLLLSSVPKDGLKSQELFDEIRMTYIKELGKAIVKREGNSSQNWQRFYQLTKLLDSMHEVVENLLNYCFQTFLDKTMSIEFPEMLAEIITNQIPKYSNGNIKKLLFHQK
Summary of the method: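 GR-bla HeLa cells carrying a GRE-driven beta-lactamase reporter, exposed to compounds for 18 h at 37 C. Reporter activation read as fluorescence after 2 h with LiveBLAzer B/G FRET substrate at room temperature.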

[17] = qHTS assay to test for compound auto fluorescence at 590 nm (red) in HEK293 cells (AID 720679)
Summary of the method: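 HEK293 cells (2,000/well, 10% dialyzed FBS) attached 4-5 hr, then dosed with compound or DMSO and incubated overnight at 37C, 5% CO2. Red fluorescence read at 540/590 nm, Rose Bengal sodium as reference fluorophore.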

[18] = qHTS assay for small molecules that induce genotoxicity in human embryonic kidney cells expressing luciferase-tagged ATAD5 (AID 651632); also: nearly all actives have a fitted effect of over 15% in size
Summary of the method: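 HEK293T cells carrying luciferase-tagged ATAD5 were given compound or DMSO vehicle and incubated 16 hr at 37C, 5% CO2. Luciferase activity was read after 30 min at room temperature with Amplite; a rise signals genotoxic stress.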

[19] = target: Glucocorticoid receptor (Homo sapiens) (UniProt P04150); assay: qHTS assay to identify small molecule antagonists of the glucocorticoid receptor (GR) signaling pathway (AID 720692; active = well fitted inhibition curve with a large enough effect in the signal ratio in the repeat runs, not every such curve was filed as active; the % refers to the signal ratio)
Summary of the method: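 GR-bla HeLa cells carrying a GRE-driven beta-lactamase reporter received compound after 4 h plating, then dexamethasone (5 nM final). After 18 h at 37C, the FRET substrate was loaded for 2 h at room temperature and fluorescence read.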

Measured: Potency

O=C(O)/C=C(\CC(=O)O)C(=O)O
inactive: [1] | [2] | [3] | [4] | [5] | [6] | [7] | [8] | [9] | [10] | [11] | [12] | [13]

O=P(O)(O)C(O)(Cc1cccnc1)P(=O)(O)O
inactive: [14] | [1] | [15] | [2] | [3] | [4] | [5] | [6] | [8] | [9] | [10] | [11] | [12] | [13] | [16]

O=C1CC2(CCCC2)CC(=O)N1CCNCC1COc2ccccc2O1 (stereo not drawn)
inactive: [1] | [3] | [4] | [5] | [17] | [6] | [7] | [8] | [9] | [10] | [11] | [12] | [13]

CNC(C)=O
inactive: [18] | [1] | [15] | [3] | [4] | [5] | [17] | [6] | [7] | [8] | [9] | [10] | [11] | [12] | [13] | [16] | [19]

C=CCON/C(CCC)=C1\C(=O)CC(C)(C)C(C(=O)OC)=C1O
inactive: [14] | [1] | [15] | [3] | [4] | [5] | [17] | [6] | [7] | [8] | [9] | [10] | [11] | [12] | [13] | [16] | [19]

CC(C)(O)c1ccc(C(C)(C)O)cc1
inactive: [14] | [1] | [15] | [2] | [3] | [4] | [5] | [17] | [6] | [7] | [8] | [9] | [10] | [11] | [12] | [13] | [16]

Cc1nc2ccc(Cl)cc2[nH]1
inactive: [18] | [1] | [15] | [2] | [3] | [4] | [5] | [17] | [6] | [7] | [8] | [9] | [10] | [11] | [12] | [13] | [16] | [19]

CCCCc1ccc(Cl)cc1
inactive: [18] | [1] | [15] | [2] | [3] | [4] | [5] | [6] | [7] | [8] | [9] | [10] | [11] | [12] | [13]

CC1=C(O)C(=O)CO1
inactive: [1] | [15] | [3] | [4] | [5] | [6] | [7] | [8] | [9] | [10] | [11] | [12] | [13]

CN(C)CCc1c[nH]c2ccc(CS(=O)(=O)N3CCCC3)cc12
inactive: [14] | [1] | [15] | [2] | [3] | [4] | [5] | [17] | [6] | [7] | [8] | [9] | [10] | [11] | [12] | [13]

N=C(N)N1CCc2ccccc2C1
inactive: [18] | [1] | [2] | [3] | [4] | [5] | [17] | [6] | [7] | [8] | [9] | [10] | [11] | [12] | [13] | [16] | [19]

NNC(=O)CCCCC(=O)NN
inactive: [18] | [1] | [15] | [3] | [4] | [5] | [17] | [6] | [7] | [8] | [9] | [10] | [11] | [12] | [13] | [16] | [19]

CC1(C)C(=O)C(C)(C)C1=O
inactive: [14] | [1] | [15] | [2] | [3] | [4] | [5] | [17] | [6] | [7] | [8] | [9] | [10] | [11] | [12] | [13]

CCC(=O)OCCOc1ccccc1
inactive: [14] | [1] | [3] | [4] | [5] | [17] | [6] | [7] | [8] | [9] | [10] | [11] | [12] | [13]

CC(=O)SCC(CC(=O)c1ccc(C)cc1)C(=O)O (stereo not drawn)
inactive: [18] | [1] | [15] | [2] | [3] | [4] | [5] | [17] | [6] | [8] | [9] | [10] | [11] | [12] | [13] | [16] | [19]

CC/C=C\CCCCCCCCCCOC(C)=O
inactive: [18] | [1] | [15] | [2] | [3] | [4] | [5] | [17] | [6] | [7] | [8] | [9] | [10] | [11] | [12] | [13] | [16] | [19]
